Measurements: ChEMBL document CHEMBL4296182, “CO-ADD screening of NIH NCI Diversity Set V”
For part of these data: Entries with a potency or affinity are not part of this list.

Experiments:
[1] = system: Staphylococcus aureus; assay: Antibacterial activity against Staphylococcus aureus MRSA ATCC 43300 (CO-ADD:GP_020); MIC in CAMBH media using NBS plates, by Resazurin F(560/590); assay type: functional; settings: Concentration 20 uM, ASSAY_TEST Inhibition of Bacterial Growth, detection method Resazurin, Fluorescence (ex560/em590), MEDIA CAMHB, plate type 384well, CORNING #3640, time 18 hr
[2] = system: Acinetobacter baumannii; assay: Antibacterial activity against Acinetobacter baumannii ATCC 19606 (CO-ADD:GN_034); MIC in CAMBH media using NBS plates, by Resazurin F(560/590); assay type: functional; settings: Concentration 20 uM, ASSAY_TEST Inhibition of Bacterial Growth, detection method Resazurin, Fluorescence (ex560/em590), MEDIA CAMHB, plate type 384well, CORNING #3640, time 18 hr
[3] = system: Escherichia coli; assay: Antibacterial activity against Escherichia coli ATCC 25922 (CO-ADD:GN_001); MIC in CAMBH media using NBS plates, by Resazurin F(560/590); assay type: functional; settings: Concentration 20 uM, ASSAY_TEST Inhibition of Bacterial Growth, detection method Resazurin, Fluorescence (ex560/em590), MEDIA CAMHB, plate type 384well, CORNING #3640, time 18 hr
[4] = system: Klebsiella pneumoniae; settings: Concentration 20 uM; ASSAY_TEST Inhibition of Bacterial Growth; detection method Absorption (OD600); MEDIA CAMHB; plate type 384well; NBS; CORNING #3640; time 18 hr
[5] = system: Candida albicans; settings: 20 µM
[6] = system: Cryptococcus neoformans; settings: Concentration 20 uM; ASSAY_TEST Inhibition of Fungal Growth; detection method Resazurin; Absorption (OD600-OD570); plate type 384well; NBS; CORNING #3640

Compound	Inhibition [1] [%]	Inhibition [2] [%]	Inhibition [3] [%]	Inhibition [4] [%]	Inhibition [5] [%]	Inhibition [6] [%]
Cn1ncc2c(Sc3ccc(Cl)cc3)ncnc21	-1.32	15.79	-1.92	2.06	4.47	-10.69
CC(=O)OCCn1c([N+](=O)[O-])cnc1/C=[N+](\[O-])C1CCCCC1	22.69	11.41	8.05	25.14	4.46	-10.83
C=C1S/C(=N\c2c(C)cccc2Cl)N(C(=O)c2sc3ccccc3c2Cl)C12CCCCC2	4.2	0.82	-2.79	4.92	5.73	0.57
C(=N\N=c1/nnn(Cc2ccccc2)[nH]1)/c1ccccc1	11.96	-3.55	3.73	9.14	6.47	-8.48
O=C1c2cccc3cc([N+](=O)[O-])cc(c23)C(=O)N1CCN1CCCC1 [PINAFIDE]	-1.04	10.65	-8.19	5.33	0.21	-7.33
O=C(CCl)NC1(C(=O)O)CCCC1	-0.81	16.39	-6.53	9.23	6.58	-2.6
O=C(Nc1ccc(Cl)c(Cl)c1)c1ccc(Cl)c(Cl)c1	18.37	5.32	2.55	6.19	-2.44	-2.12
OC1COC(OCc2ccccc2)C(O)C1O (configuration not stated)	21	-10.71	8.16	4.56	0.34	-6.82
C=CCN=C(S)Nc1cccc([N+](=O)[O-])c1	-6.7	-8.3	0.98	6.17	0.93	-2.12
COc1cc2c(c(OC)c1O)C(=O)CO2	-11.73	-8.29	-0.75	1.47	3.59	-3.51
Cc1ccc(S(=O)(=O)NC(=O)Nc2nccs2)cc1	16.17	-9.13	9.78	14.17	1.46	-5.56
N=C(NOC(=O)c1ccccc1)C(Cc1ccccc1)C(=O)NOC(=O)c1ccccc1 (configuration not stated)	11.08	-11.45	18.34	10.4	7.02	-11.11
Clc1ccc(-c2c(C3=NCCCN3)nnn2-c2ccc(Cl)cc2)cc1	10.56	-3.66	11.37	18	1.4	-5.35
Nc1o[nH]c(=O)c1C1CCCCC1	7.44	-3.3	16.54	10.69	1.7	-0.63
CCOC(=O)Nc1c2ccccc2nc2ccccc12	6.28	-11.12	4.72	16.5	2.36	-13.98
CCOC(=O)/C=C/c1nc(O)c(C)c(C(=O)OCC)n1	-2.98	-11.68	5.55	4.47	0.35	-10.31
O=c1[nH]cc(Cl)cc1Cl	16.39	-19.78	16.35	10.84	-0.92	0.46
CC1(C)c2ccccc2-c2nc3ccccc3cc2C1O (configuration not stated)	15.31	7.67	-1.43	14.38	9.47	-10.94
CN1CCN(C(=O)/C=C/c2ccc([N+](=O)[O-])o2)CC1	14.1	5.92	-7.59	6.31	3.54	10.04

Compound	Inhibition [1] [%]	Inhibition [2] [%]	Inhibition [3] [%]	Inhibition [4] [%]	Inhibition [5] [%]	Inhibition [6] [%]
Cn1ncc2c(NCc3ccccc3)ncnc21	5.23	-15.8	13.47	1.24	-0.05	-9.92
CCOc1ccc(NC(=O)Nc2cc(C(C)C)c(O)cc2C)cc1	12.02	-0.68	-2.75	20.87	4.16	-21.1
NC(=O)c1ccc(Cl)c2ccccc12	11.2	-9.07	13.67	7.47	6.64	-4.82
CC1CO/C(=C2\C(=O)OCC2C)C1 (configuration not stated)	4.79	-14.17	10.92	2.95	41.2	-12.83
CC(C)NC(=O)c1ccc(C(C)C)cc1	10.05	-9.59	11.28	-3.37	-0.32	-8.3
O=C(Cn1ccc(=O)[nH]c1=O)Nc1ccc(C(=O)O)c(O)c1	10.2	-9.39	10.79	11.75	-1.14	-6.61
Clc1ccc(Nc2nnc(-c3ccc4c(c3)OCO4)o2)cc1	-8.18	6.42	9.52	10.29	4.12	44.25
CCC1=C(c2ccc(OC)cc2)CCC(C(=O)O)C1C (configuration not stated)	20.78	6.76	-4.91	12.8	12.4	-6.31
CN1C(=O)c2ccccc2Cc2c(NCc3ccccc3)ncnc21	11.35	7.35	1.48	18.62	6.22	-9.85
c1ccc(-c2nc(-c3nccc4ccccc34)oc2-c2ccccc2)cc1	-13.7	-4.32	-16.8	-4.05	15.1	12.09
CC(C)Oc1ccc(C(=O)O)cc1	3.26	-8.45	5.58	15.4	24.9	-0.99
O=[N+]([O-])c1ccc(-c2ncc(-c3ccc(Br)cc3)o2)cc1	5.59	6.16	2.7	5.71	5.85	-3.69
O=c1cc(-c2cccnc2)oc2c1ccc1ccccc12	20.75	-10.07	18.5	-1.55	29.4	-11.93
CSc1nc(S)c2[nH]c(S)nc2n1	13.61	-13.83	6.32	11	6.49	2.53
O=C1OCC/C1=C\c1ccc(O)cc1	-0.41	-7.68	4.86	11.2	3.18	0.19
CCN(CC)Cc1cc2[nH]c3c4ccc(Cl)cc4ncc3c2cc1OC	9.09	18.93	-2.05	30.45	-0.29	-5.75
COC1C(=O)CCC2(CO2)C1(O)C1(C)OC1CC=C(C)C (configuration not stated)	-15.99	-18.89	14.59	5.17	9.99	-9.09
COc1cc(-c2ccc(Nc3ccccc3C(=O)O)c(OC)c2)ccc1Nc1ccccc1C(=O)O	0.05	8.67	4.59	-0.01	-0.13	-0.24
